PubChem BioAssay
A number with no mark means an inactive call. The rule behind the calls is not given here.

target: Pantothenate synthetase (Mycobacterium tuberculosis (strain ATCC 25618 / H37Rv)) (UniProt P9WIL5); assay: Recombinant Mtb pantothenate synthetase (PanC) inhibitors, coupled enzyme, confirmatory (AID 375); details: coupled enzyme assay; at 10 µM, active compounds read high;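 note: 0% = full reaction with vehicle and 100% = no enzyme background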
Sequence (P9WIL5 whole entry, looked up): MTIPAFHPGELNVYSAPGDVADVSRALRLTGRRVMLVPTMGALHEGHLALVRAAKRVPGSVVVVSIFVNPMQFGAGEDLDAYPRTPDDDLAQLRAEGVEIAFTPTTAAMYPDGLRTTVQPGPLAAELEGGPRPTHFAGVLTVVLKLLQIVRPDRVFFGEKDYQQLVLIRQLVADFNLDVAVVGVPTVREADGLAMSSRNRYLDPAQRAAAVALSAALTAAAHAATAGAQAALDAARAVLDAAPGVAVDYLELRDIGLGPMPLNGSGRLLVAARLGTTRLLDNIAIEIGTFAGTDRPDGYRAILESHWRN

| SMILES | inhibition [%] |
| --- | --- |
| Cc1onc(-c2ccccc2Cl)c1C(=O)Nc1cnn(Cc2ccccc2)c1 | 0 |
| O=C(CCN1C(=O)c2ccccc2C1=O)OCN1C(=O)c2ccccc2C1=O | 5 |
| CCc1ccc(NS(=O)(=O)c2ccc3[nH]cc(C(=O)N4CCCCC4)c(=O)c3c2)cc1 | 0 |
| CCN1CCN(C(=O)Cn2ncc3ccsc3c2=O)CC1 | 0 |
| CCOC(=O)C1=C(NC#N)OC(C)=C(C)C1c1ccc(O)cc1 (configuration not stated) | 0 |
| Cc1nc2nc(SCC(=O)NCc3ccco3)nn2c(C)c1Cc1ccccc1 | 0 |
| O=C(Cn1nc(Cc2ccncc2)c2ccccc2c1=O)N1CCc2ccccc2C1 | 0 |
| Cn1c(=O)n(CCC(=O)O)c2ccccc21 | 7 |
| O=C(OCc1cccs1)c1ccccc1NS(=O)(=O)c1ccc2c(c1)OCCO2 | 0 |
| COc1cccc(/C(O)=C2/C(=O)C(=O)N(CCN3CCOCC3)C2c2cccnc2)c1 (configuration not stated) | 1 |
| Cc1cccc(-n2ncc3c(NCCCO)ncnc32)c1 | 2 |
| COc1ccccc1N1CCN(C(=O)C2CCCO2)CC1 (configuration not stated) | 0 |
| Cn1c(C(=O)N2CCN(C(=O)c3ccco3)CC2)cc2c(=O)n3ccccc3nc21 | 9 |
| CCCN(CCC)CCNC(=O)C(NS(=O)(=O)c1ccc2c(c1)CCC(=O)N2)c1ccccc1 (configuration not stated) | 0 |
| COc1ccc(-c2nnn(CC(=O)c3ccc4c(c3)OCCO4)n2)cc1OC | 0 |
| CC(C)CCNC(=O)Cn1c(NCCC(C)C)nc2c1c(=O)n(C)c(=O)n2C | 0 |
| CCC(=O)N(Cc1ccco1)c1nc(-c2cc(OC)ccc2OC)cs1 | 0 |
| COCCNC(=O)c1c(N)n(/N=C/c2cccs2)c2nc3ccccc3nc12 | 0 |
| Cc1nnc(N(C)C(=O)Cc2ccc3c(c2)OCO3)s1 | 0 |
| CCOc1nc(OCC)nc(N2CCC(C)CC2)n1 | 0 |
| CCN(c1cccc(C)c1)S(=O)(=O)c1ccc2[nH]c(=O)c(=O)[nH]c2c1 | 7 |
| Cc1nc(NS(=O)(=O)c2ccccc2)sc1NC(=O)OC(C)C | 0 |
